# Laboratory results published in publication PMC7862700, “An all-to-all approach to the identification of sequence-specific readers for epigenetic DNA modifications on cytosine”.
# Columns and labels:
# Assay in all cases: DAPPL (digital affinity profiling via proximity ligation, sequencing); 10 mM Tris-HCl pH 7.5, 50 mM NaCl, 1 mM DTT, 4% glycerol, room temperature, 30 min; GST-TFs on glutathione beads, 16-mer random dsDNA library, 0.1% formaldehyde crosslink after washing; high values mean tight binding
# FEV = target: T1, FEV (Homo sapiens, UniProt Q99581 1-238); conditions: protein: recombinant; tags: N-terminal GST; dsDNA, one strand shown
# T1 sequence: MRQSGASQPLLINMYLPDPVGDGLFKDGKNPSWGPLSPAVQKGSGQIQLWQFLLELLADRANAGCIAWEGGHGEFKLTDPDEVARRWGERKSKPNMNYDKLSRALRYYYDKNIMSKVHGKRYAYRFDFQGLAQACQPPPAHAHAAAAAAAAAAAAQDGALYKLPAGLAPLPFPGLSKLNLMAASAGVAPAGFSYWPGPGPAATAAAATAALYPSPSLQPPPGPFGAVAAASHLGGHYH
# Outline: (§1)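 Beads coated with glutathione captured GST-fused human transcription factors that had been expressed in yeast, and the factors were then given DNA barcodes and pooled with a tag-only sample. The pools were incubated with 200 nmole of a random double-stranded 16-mer DNA library in Tris/NaCl/DTT/glycerol buffer for 30 min at room temperature, washed, crosslinked with 0.1% formaldehyde and proximity-ligated with BsaI/T4 ligase at 37 °C for 1 h. PCR amplification and Illumina NextSeq500 sequencing came last. Binding signal is each hexamer's read frequency for a factor divided by its frequency for the tag-only sample.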
# ETV5 = ETV5 (Homo sapiens, UniProt P41161 1-510); conditions: protein: recombinant; tags: N-terminal GST; dsDNA, one strand shown
# Chain of ETV5 (P41161 whole entry): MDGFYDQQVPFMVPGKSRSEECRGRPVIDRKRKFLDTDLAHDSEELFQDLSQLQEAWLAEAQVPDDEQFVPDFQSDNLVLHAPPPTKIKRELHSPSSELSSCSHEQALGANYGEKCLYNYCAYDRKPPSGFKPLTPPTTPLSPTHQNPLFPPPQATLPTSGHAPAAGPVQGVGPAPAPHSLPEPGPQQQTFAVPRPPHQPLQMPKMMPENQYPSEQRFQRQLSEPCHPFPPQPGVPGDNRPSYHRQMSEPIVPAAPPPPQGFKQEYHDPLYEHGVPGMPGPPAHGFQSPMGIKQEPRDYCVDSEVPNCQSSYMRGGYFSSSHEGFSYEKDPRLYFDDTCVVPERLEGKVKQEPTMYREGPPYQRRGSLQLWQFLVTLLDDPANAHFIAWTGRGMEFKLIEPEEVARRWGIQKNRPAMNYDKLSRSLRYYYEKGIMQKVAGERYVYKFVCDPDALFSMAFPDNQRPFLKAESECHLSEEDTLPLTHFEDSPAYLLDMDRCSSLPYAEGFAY
# Outline: as §1
# HSF1 = HSF1 (Homo sapiens, UniProt Q00613 1-529); conditions: protein: recombinant; tags: N-terminal GST; chain copies: 3; dsDNA, one strand shown
# Chain of HSF1 (Q00613 whole entry): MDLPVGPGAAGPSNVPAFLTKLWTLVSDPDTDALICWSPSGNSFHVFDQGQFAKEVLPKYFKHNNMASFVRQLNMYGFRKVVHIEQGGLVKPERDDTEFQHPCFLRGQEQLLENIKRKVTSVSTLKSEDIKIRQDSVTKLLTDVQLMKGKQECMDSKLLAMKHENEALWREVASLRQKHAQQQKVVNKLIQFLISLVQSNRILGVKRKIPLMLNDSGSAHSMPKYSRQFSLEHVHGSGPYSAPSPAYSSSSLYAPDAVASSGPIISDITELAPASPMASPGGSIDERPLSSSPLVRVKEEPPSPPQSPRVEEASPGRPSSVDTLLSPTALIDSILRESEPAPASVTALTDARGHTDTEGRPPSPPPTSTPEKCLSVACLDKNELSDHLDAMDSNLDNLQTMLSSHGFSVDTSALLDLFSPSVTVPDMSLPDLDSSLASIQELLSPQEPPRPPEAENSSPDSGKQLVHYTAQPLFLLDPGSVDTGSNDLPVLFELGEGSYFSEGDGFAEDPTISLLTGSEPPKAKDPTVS
# Outline: as §1
# SPIC = target: T2, SPIC (Homo sapiens, UniProt Q8N5J4 1-248); conditions: protein: recombinant; tags: N-terminal GST; dsDNA, one strand shown
# T2 sequence: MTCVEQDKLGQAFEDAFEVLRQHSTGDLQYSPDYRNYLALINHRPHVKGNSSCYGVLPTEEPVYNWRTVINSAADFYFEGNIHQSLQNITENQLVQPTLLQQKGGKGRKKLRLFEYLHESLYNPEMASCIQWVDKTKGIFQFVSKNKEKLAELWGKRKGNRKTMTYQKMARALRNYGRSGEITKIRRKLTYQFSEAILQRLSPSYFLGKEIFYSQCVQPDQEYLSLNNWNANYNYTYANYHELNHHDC
# Outline: as §1
# ELF4 = ELF4 (Homo sapiens, UniProt Q99607 1-663); conditions: protein: recombinant; tags: N-terminal GST; dsDNA, one strand shown
# Chain of ELF4 (Q99607 whole entry): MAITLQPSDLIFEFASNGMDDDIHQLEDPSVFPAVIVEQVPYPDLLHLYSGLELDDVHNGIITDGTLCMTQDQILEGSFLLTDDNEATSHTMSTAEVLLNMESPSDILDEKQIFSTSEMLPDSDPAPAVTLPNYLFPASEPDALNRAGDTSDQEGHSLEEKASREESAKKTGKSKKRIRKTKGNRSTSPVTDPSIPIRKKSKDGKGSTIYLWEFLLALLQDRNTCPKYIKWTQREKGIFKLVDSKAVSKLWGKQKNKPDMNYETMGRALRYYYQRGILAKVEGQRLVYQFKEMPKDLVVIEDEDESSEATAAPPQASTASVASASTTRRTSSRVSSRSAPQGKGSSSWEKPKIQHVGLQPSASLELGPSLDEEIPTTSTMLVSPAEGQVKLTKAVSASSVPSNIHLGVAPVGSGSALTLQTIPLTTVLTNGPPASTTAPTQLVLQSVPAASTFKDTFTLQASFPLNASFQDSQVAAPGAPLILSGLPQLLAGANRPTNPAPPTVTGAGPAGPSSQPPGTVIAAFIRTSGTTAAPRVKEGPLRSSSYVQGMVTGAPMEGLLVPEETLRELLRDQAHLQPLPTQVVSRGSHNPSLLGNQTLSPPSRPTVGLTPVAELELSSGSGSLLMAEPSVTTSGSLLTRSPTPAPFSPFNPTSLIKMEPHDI
# Outline: as §1
# ELK4 = target: T3, ELK4 (Homo sapiens, UniProt P28324-2 1-405); conditions: protein: recombinant; tags: N-terminal GST; dsDNA, one strand shown
# T3 sequence: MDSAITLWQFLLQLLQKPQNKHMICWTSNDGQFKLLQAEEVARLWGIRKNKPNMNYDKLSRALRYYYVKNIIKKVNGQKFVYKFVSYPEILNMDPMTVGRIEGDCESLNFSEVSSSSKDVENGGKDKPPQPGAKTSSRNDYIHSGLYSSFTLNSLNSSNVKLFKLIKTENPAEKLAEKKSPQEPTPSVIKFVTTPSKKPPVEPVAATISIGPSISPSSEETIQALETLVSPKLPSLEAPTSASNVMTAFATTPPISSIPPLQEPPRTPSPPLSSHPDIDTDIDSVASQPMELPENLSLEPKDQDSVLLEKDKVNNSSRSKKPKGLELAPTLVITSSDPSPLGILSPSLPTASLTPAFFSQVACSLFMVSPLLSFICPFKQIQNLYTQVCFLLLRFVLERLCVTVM
# Outline: as §1
# ETV2 = target: T4, ETV2 (Homo sapiens, UniProt O00321 1-342); conditions: protein: recombinant; tags: N-terminal GST; dsDNA, one strand shown
# T4 sequence: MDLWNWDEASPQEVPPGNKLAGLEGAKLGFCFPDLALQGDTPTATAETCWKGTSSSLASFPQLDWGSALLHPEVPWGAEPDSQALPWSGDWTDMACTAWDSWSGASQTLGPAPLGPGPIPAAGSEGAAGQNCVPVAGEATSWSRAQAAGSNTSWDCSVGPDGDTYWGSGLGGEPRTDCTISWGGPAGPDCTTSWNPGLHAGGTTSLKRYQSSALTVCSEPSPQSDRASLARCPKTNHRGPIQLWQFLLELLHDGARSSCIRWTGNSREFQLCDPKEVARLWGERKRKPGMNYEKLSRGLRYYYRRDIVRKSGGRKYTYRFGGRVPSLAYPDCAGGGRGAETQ
# Outline: as §1
# ELF3 = target: T5, ELF3 (Homo sapiens, UniProt P78545 1-371); conditions: protein: recombinant; tags: N-terminal GST; dsDNA, one strand shown
# T5 sequence: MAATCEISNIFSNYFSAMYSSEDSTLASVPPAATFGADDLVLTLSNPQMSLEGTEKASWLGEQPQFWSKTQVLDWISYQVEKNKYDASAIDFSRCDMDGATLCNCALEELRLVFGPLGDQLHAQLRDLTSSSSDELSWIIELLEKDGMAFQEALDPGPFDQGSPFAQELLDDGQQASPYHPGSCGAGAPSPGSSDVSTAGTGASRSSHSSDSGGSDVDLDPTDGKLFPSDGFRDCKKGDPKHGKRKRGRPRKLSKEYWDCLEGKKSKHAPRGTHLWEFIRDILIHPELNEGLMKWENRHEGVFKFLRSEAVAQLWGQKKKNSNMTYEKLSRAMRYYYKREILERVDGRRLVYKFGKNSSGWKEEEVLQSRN
# Outline: as §1
# CRX = CRX (Homo sapiens, UniProt O43186 1-299); conditions: protein: recombinant; tags: N-terminal GST; dsDNA, one strand shown
# Chain of CRX (O43186 whole entry): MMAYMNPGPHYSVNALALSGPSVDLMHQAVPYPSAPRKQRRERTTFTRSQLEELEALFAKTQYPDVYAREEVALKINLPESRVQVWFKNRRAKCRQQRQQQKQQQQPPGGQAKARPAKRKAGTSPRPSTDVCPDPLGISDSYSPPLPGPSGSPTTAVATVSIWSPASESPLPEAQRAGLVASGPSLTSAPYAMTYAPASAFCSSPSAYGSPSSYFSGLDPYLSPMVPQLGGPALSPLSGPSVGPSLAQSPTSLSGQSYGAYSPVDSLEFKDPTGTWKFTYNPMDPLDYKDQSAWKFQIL
# Outline: as §1
# ETV1 = ETV1 (Homo sapiens, UniProt P50549 1-477); conditions: protein: recombinant; tags: N-terminal GST; dsDNA, one strand shown
# Chain of ETV1 (P50549 whole entry): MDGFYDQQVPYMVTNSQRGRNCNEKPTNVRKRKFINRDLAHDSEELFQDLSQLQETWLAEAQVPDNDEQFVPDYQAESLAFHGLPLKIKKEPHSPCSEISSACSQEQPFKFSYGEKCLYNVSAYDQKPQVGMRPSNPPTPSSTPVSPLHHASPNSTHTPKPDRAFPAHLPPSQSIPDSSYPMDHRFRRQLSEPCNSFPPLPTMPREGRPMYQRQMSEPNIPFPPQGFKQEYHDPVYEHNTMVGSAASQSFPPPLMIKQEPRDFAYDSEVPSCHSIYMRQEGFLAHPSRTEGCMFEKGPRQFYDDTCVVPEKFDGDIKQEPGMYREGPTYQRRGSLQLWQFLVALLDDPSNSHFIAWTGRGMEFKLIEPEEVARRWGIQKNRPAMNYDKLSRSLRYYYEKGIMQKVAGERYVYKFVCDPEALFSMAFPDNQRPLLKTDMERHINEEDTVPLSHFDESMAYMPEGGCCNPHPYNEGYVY
# Outline: as §1
# ERF = target: T6, ERF (Homo sapiens, UniProt P50548 1-548); conditions: protein: recombinant; tags: N-terminal GST; dsDNA, one strand shown
# T6 sequence: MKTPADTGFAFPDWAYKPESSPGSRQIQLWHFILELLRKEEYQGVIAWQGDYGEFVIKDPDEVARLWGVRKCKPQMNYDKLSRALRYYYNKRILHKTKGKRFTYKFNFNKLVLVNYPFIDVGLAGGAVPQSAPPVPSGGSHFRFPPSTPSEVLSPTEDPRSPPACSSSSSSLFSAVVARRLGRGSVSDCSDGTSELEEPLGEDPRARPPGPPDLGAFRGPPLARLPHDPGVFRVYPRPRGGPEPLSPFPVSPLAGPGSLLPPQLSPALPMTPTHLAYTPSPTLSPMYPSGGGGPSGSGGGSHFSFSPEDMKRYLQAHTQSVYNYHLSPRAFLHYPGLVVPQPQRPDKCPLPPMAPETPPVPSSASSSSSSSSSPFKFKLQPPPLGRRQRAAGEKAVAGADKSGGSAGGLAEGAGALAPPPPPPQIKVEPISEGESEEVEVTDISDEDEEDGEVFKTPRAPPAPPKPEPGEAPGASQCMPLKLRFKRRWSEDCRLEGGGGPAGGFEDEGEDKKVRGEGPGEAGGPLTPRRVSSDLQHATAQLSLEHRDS
# Outline: as §1
# ETV3L = target: T7, ETV3L (Homo sapiens, UniProt Q6ZN32 1-361); conditions: protein: recombinant; tags: N-terminal GST; dsDNA, one strand shown
# T7 sequence: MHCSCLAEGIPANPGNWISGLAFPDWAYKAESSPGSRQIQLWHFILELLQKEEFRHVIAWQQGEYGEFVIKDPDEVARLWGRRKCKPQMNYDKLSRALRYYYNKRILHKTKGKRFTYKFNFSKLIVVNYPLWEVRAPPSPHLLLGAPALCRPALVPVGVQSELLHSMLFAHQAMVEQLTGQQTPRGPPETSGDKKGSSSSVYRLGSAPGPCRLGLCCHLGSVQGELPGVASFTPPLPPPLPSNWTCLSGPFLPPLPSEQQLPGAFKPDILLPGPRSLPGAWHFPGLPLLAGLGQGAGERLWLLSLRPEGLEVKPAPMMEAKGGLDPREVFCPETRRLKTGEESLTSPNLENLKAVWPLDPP
# Outline: as §1
# ETS2 = target: T8, ETS2 (Homo sapiens, UniProt P15036 1-469); conditions: protein: recombinant; tags: N-terminal GST; dsDNA, one strand shown
# T8 sequence: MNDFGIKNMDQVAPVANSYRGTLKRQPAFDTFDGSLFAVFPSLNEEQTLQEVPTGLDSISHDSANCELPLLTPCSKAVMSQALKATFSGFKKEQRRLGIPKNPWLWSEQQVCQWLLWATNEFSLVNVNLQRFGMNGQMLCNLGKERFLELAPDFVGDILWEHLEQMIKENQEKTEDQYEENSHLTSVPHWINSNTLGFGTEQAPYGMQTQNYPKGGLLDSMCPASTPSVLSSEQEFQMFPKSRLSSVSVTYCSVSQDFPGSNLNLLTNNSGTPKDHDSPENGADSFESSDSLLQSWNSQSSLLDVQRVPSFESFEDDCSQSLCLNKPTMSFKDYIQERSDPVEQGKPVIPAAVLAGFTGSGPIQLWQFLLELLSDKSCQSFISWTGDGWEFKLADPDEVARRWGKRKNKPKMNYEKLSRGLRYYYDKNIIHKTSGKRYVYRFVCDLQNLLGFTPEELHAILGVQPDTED
# Outline: as §1
# SPDEF = target: T9, SPDEF (Homo sapiens, UniProt O95238 1-335); conditions: protein: recombinant; tags: N-terminal GST; dsDNA, one strand shown
# T9 sequence: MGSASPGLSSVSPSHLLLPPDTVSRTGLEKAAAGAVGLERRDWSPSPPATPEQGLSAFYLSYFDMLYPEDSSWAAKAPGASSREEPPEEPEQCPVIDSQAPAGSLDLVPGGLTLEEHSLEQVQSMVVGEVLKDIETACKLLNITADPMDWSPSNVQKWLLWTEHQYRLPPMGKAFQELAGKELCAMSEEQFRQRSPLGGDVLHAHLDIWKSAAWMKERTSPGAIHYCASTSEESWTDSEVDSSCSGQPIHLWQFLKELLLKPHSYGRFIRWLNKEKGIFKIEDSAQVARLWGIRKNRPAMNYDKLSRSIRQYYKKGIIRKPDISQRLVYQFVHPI
# Outline: as §1
# ETV7 = target: T10, ETV7 (Homo sapiens, UniProt Q9Y603 1-341); conditions: protein: recombinant; tags: N-terminal GST; dsDNA, one strand shown
# T10 sequence: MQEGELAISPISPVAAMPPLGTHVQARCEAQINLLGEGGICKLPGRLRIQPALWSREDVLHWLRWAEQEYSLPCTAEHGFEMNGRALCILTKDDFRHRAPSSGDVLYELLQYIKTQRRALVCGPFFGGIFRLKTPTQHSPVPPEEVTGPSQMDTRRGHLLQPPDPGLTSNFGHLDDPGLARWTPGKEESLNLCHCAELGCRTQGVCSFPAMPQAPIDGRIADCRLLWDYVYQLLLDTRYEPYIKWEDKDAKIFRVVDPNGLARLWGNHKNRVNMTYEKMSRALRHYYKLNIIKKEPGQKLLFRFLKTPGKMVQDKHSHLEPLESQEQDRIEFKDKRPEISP
# Outline: as §1
# ELF5 = target: T11, ELF5 (Homo sapiens, UniProt Q9UKW6-2 1-255); conditions: protein: recombinant; tags: N-terminal GST; dsDNA, one strand shown
# T11 sequence: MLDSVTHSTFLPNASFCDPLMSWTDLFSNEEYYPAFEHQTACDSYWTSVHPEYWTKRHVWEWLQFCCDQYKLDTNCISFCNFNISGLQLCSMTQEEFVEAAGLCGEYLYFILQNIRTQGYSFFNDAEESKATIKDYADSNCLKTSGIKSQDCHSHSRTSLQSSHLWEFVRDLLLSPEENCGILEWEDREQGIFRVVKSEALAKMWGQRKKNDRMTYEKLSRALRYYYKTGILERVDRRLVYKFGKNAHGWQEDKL
# Outline: as §1
# ETV3 = target: T12, ETV3 (Homo sapiens, UniProt P41162-2 1-143); conditions: protein: recombinant; tags: N-terminal GST; dsDNA, one strand shown
# T12 sequence: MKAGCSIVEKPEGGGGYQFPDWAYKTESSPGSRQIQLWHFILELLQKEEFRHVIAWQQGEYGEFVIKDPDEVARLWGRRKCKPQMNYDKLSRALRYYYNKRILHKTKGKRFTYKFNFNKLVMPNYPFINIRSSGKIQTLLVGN
# Outline: as §1
# ETV6 = ETV6 (Homo sapiens, UniProt P41212 1-452); conditions: protein: recombinant; tags: N-terminal GST; dsDNA, one strand shown
# Chain of ETV6 (P41212 whole entry): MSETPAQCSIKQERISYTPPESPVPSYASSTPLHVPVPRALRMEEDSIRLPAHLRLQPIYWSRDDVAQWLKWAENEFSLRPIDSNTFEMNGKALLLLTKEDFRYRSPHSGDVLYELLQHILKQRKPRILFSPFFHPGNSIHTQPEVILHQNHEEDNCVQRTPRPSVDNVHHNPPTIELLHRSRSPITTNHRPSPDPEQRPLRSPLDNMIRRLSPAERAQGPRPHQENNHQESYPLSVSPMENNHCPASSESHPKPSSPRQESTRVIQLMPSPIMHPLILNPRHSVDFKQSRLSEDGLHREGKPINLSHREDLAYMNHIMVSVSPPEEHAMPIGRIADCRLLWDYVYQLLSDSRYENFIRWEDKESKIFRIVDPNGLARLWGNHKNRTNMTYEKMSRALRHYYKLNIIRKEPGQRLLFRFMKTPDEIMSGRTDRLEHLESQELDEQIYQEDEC
# Outline: as §1
sequence,measurement,setting,value
CCTCTT,binding signal,FEV,"1.58 fold enrichment (6-mer frequency, TF over GST control)"
same,binding signal,ETV5,"1.68 fold enrichment (6-mer frequency, TF over GST control)"
same,binding signal,HSF1,"1.4 fold enrichment (6-mer frequency, TF over GST control)"
same,binding signal,SPIC,"1.52 fold enrichment (6-mer frequency, TF over GST control)"
same,binding signal,ELF4,"1.56 fold enrichment (6-mer frequency, TF over GST control)"
same,binding signal,ELK4,"1.56 fold enrichment (6-mer frequency, TF over GST control)"
same,binding signal,ETV2,"1.75 fold enrichment (6-mer frequency, TF over GST control)"
same,binding signal,ELF3,"1.32 fold enrichment (6-mer frequency, TF over GST control)"
same,binding signal,CRX,"1.81 fold enrichment (6-mer frequency, TF over GST control)"
same,binding signal,ETV1,"1.55 fold enrichment (6-mer frequency, TF over GST control)"
same,binding signal,ERF,"1.59 fold enrichment (6-mer frequency, TF over GST control)"
same,binding signal,ETV3L,"1.71 fold enrichment (6-mer frequency, TF over GST control)"
same,binding signal,ETS2,"1.56 fold enrichment (6-mer frequency, TF over GST control)"
same,binding signal,SPDEF,"1.57 fold enrichment (6-mer frequency, TF over GST control)"
same,binding signal,ETV7,"1.51 fold enrichment (6-mer frequency, TF over GST control)"
same,binding signal,ELF5,"1.75 fold enrichment (6-mer frequency, TF over GST control)"
same,binding signal,ETV3,"1.67 fold enrichment (6-mer frequency, TF over GST control)"
same,binding signal,ETV6,"1.68 fold enrichment (6-mer frequency, TF over GST control)"
